The results in this text go back to publication PMC4336329 (PLoS ONE, 2015).

Molecules are shown by their SMILES. Among all 310,000 compounds or so, about 14,000 (4.5%) showed an effect of 50% or more. The effect is printed as a negative number. What follows is part of a selection rich in strong results, with near analogues and random picks from the rest.
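Further: peak tail current of the secondary pulse compared with the same well before compound.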

Chain of human ether-à-go-go-related gene (hERG) potassium channel (Q12809 whole entry, looked up): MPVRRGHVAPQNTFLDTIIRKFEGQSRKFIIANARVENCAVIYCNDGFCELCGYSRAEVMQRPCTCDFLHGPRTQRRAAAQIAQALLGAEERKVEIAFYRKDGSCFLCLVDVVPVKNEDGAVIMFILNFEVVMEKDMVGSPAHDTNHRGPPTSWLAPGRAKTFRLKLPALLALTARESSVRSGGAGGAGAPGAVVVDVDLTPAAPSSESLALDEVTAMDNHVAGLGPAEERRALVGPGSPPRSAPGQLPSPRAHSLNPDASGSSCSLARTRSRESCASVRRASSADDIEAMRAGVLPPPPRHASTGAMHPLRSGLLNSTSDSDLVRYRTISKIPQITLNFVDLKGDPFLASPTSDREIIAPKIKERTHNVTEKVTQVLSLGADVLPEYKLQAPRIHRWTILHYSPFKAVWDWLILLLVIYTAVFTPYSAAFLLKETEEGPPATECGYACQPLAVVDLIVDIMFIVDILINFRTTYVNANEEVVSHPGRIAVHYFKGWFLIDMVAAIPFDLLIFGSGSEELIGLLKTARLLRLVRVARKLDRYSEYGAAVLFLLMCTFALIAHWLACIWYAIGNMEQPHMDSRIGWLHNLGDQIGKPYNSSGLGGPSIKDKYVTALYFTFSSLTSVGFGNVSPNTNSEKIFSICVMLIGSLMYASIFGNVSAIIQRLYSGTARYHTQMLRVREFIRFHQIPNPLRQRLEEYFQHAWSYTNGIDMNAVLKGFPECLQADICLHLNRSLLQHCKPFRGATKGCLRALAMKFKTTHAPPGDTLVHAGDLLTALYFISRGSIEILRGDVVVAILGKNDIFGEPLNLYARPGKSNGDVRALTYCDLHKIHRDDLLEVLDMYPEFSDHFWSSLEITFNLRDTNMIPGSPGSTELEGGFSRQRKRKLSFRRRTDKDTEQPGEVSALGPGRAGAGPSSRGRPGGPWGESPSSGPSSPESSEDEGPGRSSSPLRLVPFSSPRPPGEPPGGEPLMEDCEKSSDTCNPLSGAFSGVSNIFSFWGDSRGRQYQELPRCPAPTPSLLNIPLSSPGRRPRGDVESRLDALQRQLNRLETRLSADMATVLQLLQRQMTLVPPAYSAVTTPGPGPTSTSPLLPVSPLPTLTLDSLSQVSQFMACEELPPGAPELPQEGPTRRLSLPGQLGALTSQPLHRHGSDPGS

The test concerns the target human ether-à-go-go-related gene (hERG) potassium channel (human, UniProt Q12809). Put plainly: primary screen, population patch clamp on CHO cells stably expressing hERG; higher = less effect of the substance.
Consider `CCc1ccc2oc(C(=O)N3CCN(c4ccc(OC)cc4)CC3)cc(=O)c2c1`, for which the “hERG current change (%, negative = inhibition) at 10uM” value is given as -36.7%.

With `Cc1ccc(OCC(=O)N(Cc2ccco2)C2CCS(=O)(=O)C2)cc1C` (stereo not drawn), the “hERG current change (%, negative = inhibition) at 10uM” value stood at -38.8%.

Regarding `CC(=O)Nc1ccc(S(=O)(=O)N(Cc2cccnc2)Cc2cc3ccccc3[nH]c2=O)cc1`, the “hERG current change (%, negative = inhibition) at 10uM” value is on record as 11.4%.

Consider `O=C(NCc1ccccc1F)C1CCN(S(=O)(=O)c2ccccc2)CC1`, for which the “hERG current change (%, negative = inhibition) at 10uM” value was -12.1%.

With `COc1ccc(C(=O)N(C)Cc2ccccn2)cc1OC1CCN(C(C)C)CC1`, the “hERG current change (%, negative = inhibition) at 10uM” value was 9.45%.

`CCCCc1ccc(NC(=O)CSc2nc(=O)n(CCN3CCOCC3)c3c2CCC3)cc1`: the “hERG current change (%, negative = inhibition) at 10uM” value is given as -66.5%.

Consider `O=C(COc1ccc(C(=O)NCc2cccnc2)cc1)Nc1cccc(C(F)(F)F)c1`, for which the “hERG current change (%, negative = inhibition) at 10uM” value is -60.6%.

As to `Cn1c(=O)c2c(nc(CN3CCN(C(=O)c4ccco4)CC3)n2Cc2ccc(Cl)cc2)n(C)c1=O`, the “hERG current change (%, negative = inhibition) at 10uM” value was -64.8%.

On to `O=C(Nc1ccc(Br)c(Br)c1)C1CCCO1` (stereo not drawn), for which the “hERG current change (%, negative = inhibition) at 10uM” value is 3.39%.

`CCN(CC)S(=O)(=O)c1ccc(-c2nnc(SCc3nnc(-c4ccc(C)cc4)o3)o2)cc1`: the “hERG current change (%, negative = inhibition) at 10uM” value stood at 8.8%.

`COc1c(C)cc(C(=O)C2CCCN(S(=O)(=O)c3c(C)noc3C)C2)cc1C` (stereo not drawn): the “hERG current change (%, negative = inhibition) at 10uM” value is listed as -2.78%.

With `Cc1ccc2oc(C(=O)N3CCC(N4CCSCC4)CC3)c(C)c2c1`, the “hERG current change (%, negative = inhibition) at 10uM” value was determined as -30.6%.

As for `O=C(C1CCCN(Cc2ccc(Cl)cc2)C1)N1CCCCC1.O=C(O)C(=O)O` (stereo not drawn), the “hERG current change (%, negative = inhibition) at 10uM” value was found to be -14.9%.

As to `CCn1c(=O)c(C(=O)NNS(=O)(=O)c2ccc(NC(=O)OC)cc2)c(O)c2ccccc21`, the “hERG current change (%, negative = inhibition) at 10uM” value is listed as -56.3%.

Turning to `Cl.NCCc1ccc(OCc2ccccc2)c(OCc2ccccc2)c1`, the “hERG current change (%, negative = inhibition) at 10uM” value is listed as -22.1%.

On to `Cc1cccc(NC(=O)[C@@H](CC(C)C)NC(=O)[C@@H]2Cc3ccccc3CN2)c1`, for which the “hERG current change (%, negative = inhibition) at 10uM” value is recorded as -40.7%.

Take `CSc1ccccc1C(=O)N1CCC(CCC(=O)NCc2ccc(F)cc2)CC1`: the “hERG current change (%, negative = inhibition) at 10uM” value amounted to -12.4%.

`C=CCn1c(COc2ccc(Cl)cc2)nnc1SCC(=O)N1CC(=O)Nc2ccccc21`: the “hERG current change (%, negative = inhibition) at 10uM” value is -63.5%.

For the compound `Cc1nn(C)c(Cl)c1CN1CCCC(CO)(Cc2ccccc2)C1` (stereo not drawn), the “hERG current change (%, negative = inhibition) at 10uM” value was -6.66%.

Consider `Cc1ccc(S(=O)(=O)c2cc3c(=O)n4ccccc4nc3n(CCCN3CCOCC3)c2=N)cc1C`, for which the “hERG current change (%, negative = inhibition) at 10uM” value is -36.8%.

With `N#CC1(NC(=O)COC(=O)CCCN=C2NS(=O)(=O)c3ccccc32)CCCCC1`, the “hERG current change (%, negative = inhibition) at 10uM” value was 15%.

Turning to `Cc1ccccc1N1CCN(C(=S)c2ccc(-c3ccc([N+](=O)[O-])cc3)o2)CC1`, the “hERG current change (%, negative = inhibition) at 10uM” value is reported as 20.2%.

For the compound `O=C(CSc1ccc(-c2ccco2)nn1)Nc1cccc(F)c1`, the “hERG current change (%, negative = inhibition) at 10uM” value is on record as -55.2%.

For the compound `COc1ccc(F)cc1C(=O)C1CCCN(Cc2cccn2-c2cccnc2)C1` (stereo not drawn), the “hERG current change (%, negative = inhibition) at 10uM” value is on record as -47%.

With `CCC(C)[C@H](NC(=O)N1CC(=O)Nc2ccccc21)C(=O)N[C@H](C(=O)O)c1ccccc1` (stereo partly drawn), the “hERG current change (%, negative = inhibition) at 10uM” value is 7.19%.

For the compound `Cc1ccc(S(=O)(=O)N(C)C)cc1NC(=O)COC(=O)C1CCCC1`, the “hERG current change (%, negative = inhibition) at 10uM” value was 3.16%.

For `COc1cccc(CNC(=O)CSc2nc3ccc(C)cc3[nH]2)c1`, the “hERG current change (%, negative = inhibition) at 10uM” value is 6.22%.

Regarding `COC(=O)c1ccc([C@H]2C=C(C(=O)O)O[C@@H](OCc3ccc(CO)cc3)C2)cc1`, the “hERG current change (%, negative = inhibition) at 10uM” value is 13.6%.

In the case of `CCOC(=O)C1CCN(c2nc(-c3ccc(C)cc3)nc3ccccc23)CC1`, the “hERG current change (%, negative = inhibition) at 10uM” value is on record as 15.4%.

Regarding `N#Cc1ccccc1S(=O)(=O)N1CCN(CC(=O)NC(=O)NC2CCCCC2)CC1`, the “hERG current change (%, negative = inhibition) at 10uM” value came to -31.6%.

As for `O=C(COC(=O)CNC(=O)c1cccc([N+](=O)[O-])c1)Nc1cccc(S(=O)(=O)N2CCCCC2)c1`, the “hERG current change (%, negative = inhibition) at 10uM” value was found to be -30.8%.

As for `COc1nc(OC)nc(N2CCC(NC(=O)C(Cc3ccc(C(C)C)cc3)NC(C)=O)CC2)n1` (stereo not drawn), the “hERG current change (%, negative = inhibition) at 10uM” value is given as 5.87%.

On to `CCCC(=O)Nc1ccccc1N1CCN(C(=O)c2ccccc2)CC1`, for which the “hERG current change (%, negative = inhibition) at 10uM” value is listed as -46%.

As to `CCN(CC(=O)Nc1c(F)cccc1F)C(=O)Cc1ccccc1`, the “hERG current change (%, negative = inhibition) at 10uM” value came to -1.53%.

With `Cc1ccccc1NC(=O)CCC(=O)N/N=C/c1c[nH]c2ccccc12`, the “hERG current change (%, negative = inhibition) at 10uM” value is 2.16%.

With `Cc1cc(C)cc(OCC(=O)O/N=C(\N)c2ccccn2)c1`, the “hERG current change (%, negative = inhibition) at 10uM” value turned out to be -6.54%.

`O=C(Nc1cc(S(=O)(=O)N2CCOCC2)ccc1N1CCCC1)c1ccc(F)cc1`: the “hERG current change (%, negative = inhibition) at 10uM” value is -82.3%.

For `CCc1nc(C#N)c(N2CCOCC2)o1`, the “hERG current change (%, negative = inhibition) at 10uM” value is 2.54%.

For `O=C(COC(=O)Cc1cn2ccsc2n1)Nc1nc2ccccc2s1`, the “hERG current change (%, negative = inhibition) at 10uM” value stood at 8.88%.

On to `COc1ccc(CCNC(=O)C2CCN(S(=O)(=O)c3c(C)noc3C)CC2)cc1OC`, for which the “hERG current change (%, negative = inhibition) at 10uM” value was -16.9%.

As for `CCOC(=O)c1c(CSc2ccccc2)n(C)c2ccc(O)cc12`, the “hERG current change (%, negative = inhibition) at 10uM” value is reported as 21.3%.

For the compound `CCN(CC)c1ccc(/C=N/Nc2nc(C)cc(=O)[nH]2)cc1`, the “hERG current change (%, negative = inhibition) at 10uM” value is reported as -20.5%.

As to `Cc1ccccc1-c1cc(C(=O)NCc2ccco2)n(CC2CC(c3cccnc3)=NO2)n1` (stereo not drawn), the “hERG current change (%, negative = inhibition) at 10uM” value is -15.6%.

`COc1ccc(CNS(=O)(=O)c2cc(Br)cc3c2N(C(C)=O)C(C)C3)cc1` (stereo not drawn): the “hERG current change (%, negative = inhibition) at 10uM” value is listed as -40.9%.

On to `O=C(/C=C/c1ccccc1)Nc1ccc(CN2CCOCC2)cc1`, for which the “hERG current change (%, negative = inhibition) at 10uM” value was -62.5%.
